{"source": "PubChem BioAssay AID2316", "about": "(Broad Institute, 2010)", "note": "In all, about 29,000 compounds went through this assay and fewer than 10 were called active. Not all results are given here. Unmarked numbers belong to inactive results. The rule behind the calls is not given here.", "data": [{"test": "reversal of PD-1 mediated T-cell inhibition, primary screen, luminescence, primary human CD4 T cells, PD-L1 beads (AID 2316);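 note: 0% = median vehicle wells and 100% = positive control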", "conditions": "CellTiter-Glo 96 h, active compounds read high", "units": {"activation": "%"}, "values": [{"smiles": "C[C@@H]1CCCCO[C@@H](CN(C)C(=O)CCCN(C)C)[C@@H](C)CN([C@H](C)CO)C(=O)c2cc(NC(=O)Nc3ccc(F)cc3)ccc2O1", "activation": 0.492}, {"smiles": "C[C@@H]1CCCCO[C@@H](CN(C)S(=O)(=O)c2cccs2)[C@@H](C)CN([C@H](C)CO)C(=O)c2cc(NC(=O)Nc3ccc4c(c3)OCO4)ccc2O1", "activation": -0.659}, {"smiles": "C[C@H](CO)N1C[C@H](C)[C@@H](CN(C)Cc2ccccc2)Oc2c(NC(=O)C3CCOCC3)cccc2C1=O", "activation": -1.74}, {"smiles": "COC(=O)c1scc(S(=O)(=O)C(C)(C)C)c1-n1cccc1", "activation": -0.136}, {"smiles": "COc1cc(/C=C/C(=O)O[C@@H]2O[C@H](CO[C@@H]3O[C@H](CO)[C@@H](O)[C@H](O)[C@H]3O)[C@@H](O)[C@H](O)[C@H]2OC(=O)/C=C/c2cc(OC)c(O)c(OC)c2)cc(OC)c1O", "activation": -0.424}, {"smiles": "O=C(CCCN1C(=O)c2ccccc2C1=O)Nc1cccc2c1CCCC2", "activation": 1.14}, {"smiles": "CCC1(C)C(=O)C=C2C(=COC(C)=C2C)C1O", "note": "(centres undefined)", "activation": 0.686}, {"smiles": "CCCOc1ccc(C(=O)C2C(=O)C(=O)N(c3nc(C)c(C(=O)OC)s3)C2c2ccco2)cc1", "note": "(centres undefined)", "activation": 1.4}, {"smiles": "Cc1ccc(S(=O)(=O)Nc2cccc3c2O[C@@H](CN(C)CC2CCCCC2)[C@H](C)CN([C@@H](C)CO)C3=O)cc1", "activation": 3.09}, {"smiles": "C[C@H]1CN([C@@H](C)CO)C(=O)Cc2cc(NC(=O)Nc3ccc(F)cc3)ccc2O[C@@H]1CN(C)C(=O)NC1CCCCC1", "activation": 0.349}, {"smiles": "COc1ccc(S(=O)(=O)NCc2ccccn2)cc1I", "activation": 1.57}, {"smiles": "C[C@H](CO)N1C[C@H](C)[C@@H](CN(C)Cc2ccccc2)Oc2ccc(NC(=O)CCCN(C)C)cc2C1=O", "activation": 1.04}, {"smiles": "Cc1noc(C)c1NC(=O)Nc1ccc2c(c1)C(=O)N([C@H](C)CO)C[C@H](C)[C@@H](CN(C)C(=O)Nc1ccccc1)O2", "activation": 1.04}, {"smiles": "C[C@H](CO)N1C[C@H](C)[C@H](CN(C)Cc2ccc3c(c2)OCO3)Oc2c(cccc2N(C)C)C1=O", "activation": 0.478}, {"smiles": "C[C@H]1CN([C@@H](C)CO)C(=O)c2cccc(NC(=O)CCCCCC(=O)Nc3ccccc3N)c2O[C@@H]1CN(C)CC1CCCCC1", "activation": 0.769}, {"smiles": "CS(=O)(=O)N(CC(=O)NC1CC1)c1ccc(Cl)c(C(F)(F)F)c1", "activation": -0.255}, {"smiles": "CCOC(=O)c1cnn2c(C(F)(F)F)cc(C)nc12", "activation": 0.193}, {"smiles": "COC(=O)c1ccccc1NC(=O)C(C)Oc1ccccc1F", "note": "(centres undefined)", "activation": 2.99}, {"smiles": "COc1ccc(N2C(=O)CC(SCC(=O)Nc3ccccc3F)C2=O)cc1", "note": "(centres undefined)", "activation": 1.75}, {"smiles": "COc1ccc(C)cc1S(=O)(=O)N(C)CC(=O)Nc1ccc(Br)cc1F", "activation": 1.42}, {"smiles": "Cc1ccc(S(=O)(=O)Nc2ccc3c(c2)C(=O)N([C@H](C)CO)C[C@H](C)[C@@H](CN(C)C(=O)Nc2ccc4c(c2)OCO4)OCCCC[C@@H](C)O3)cc1", "activation": 0.503}, {"smiles": "CCCCn1c(O)c(C#N)c(C)cc1=O", "activation": 1.29}, {"smiles": "Cc1ccc(-c2csc3ncn(CC(=O)Nc4ccc(F)c(Cl)c4)c(=O)c23)cc1C", "activation": -0.0295}, {"smiles": "COc1ccc(NC(=O)N(C)C[C@@H]2OCCCC[C@@H](C)Oc3ccc(N(C)C)cc3C(=O)N([C@H](C)CO)C[C@@H]2C)cc1", "activation": 0.076}, {"smiles": "O=S(=O)(c1ccc(Cl)cc1)c1nc(-c2ccccc2F)oc1NCCN1CCOCC1", "activation": -0.673}, {"smiles": "NC(=O)c1c(NC(=O)c2cnn3c(C(F)F)cc(-c4ccccc4)nc23)sc2c1CCCC2", "activation": -5.98}, {"smiles": "C[C@@H]1CN([C@H](C)CO)C(=O)c2cc(NC(=O)Cc3cn(C)c4ccccc34)ccc2O[C@H]1CN(C)S(C)(=O)=O", "activation": -1.87}, {"smiles": "Cc1ccc(S(=O)(=O)Nc2cccc3c2O[C@@H](CN(C)C(=O)Nc2ccccc2)[C@H](C)CN([C@@H](C)CO)C3=O)cc1", "activation": 2.15}, {"smiles": "COc1ccc(S(=O)(=O)N(C)C[C@H]2Oc3ccc(NS(=O)(=O)c4c(C)noc4C)cc3CC(=O)N([C@@H](C)CO)C[C@H]2C)cc1", "activation": -0.136}, {"smiles": "COc1ccc(NC(=O)CSc2nc(-c3cccs3)cc(-c3ccsc3)c2C#N)cc1OC", "activation": -6.31}, {"smiles": "O=C(CCc1nc(-c2ccccc2Cl)no1)Nc1ccc(Cl)c(Cl)c1", "activation": 1.17}, {"smiles": "C=CCSc1nc(N)cc(=O)[nH]1", "activation": 0.998}, {"smiles": "C[C@@H]1CN([C@H](C)CO)C(=O)Cc2cc(NS(=O)(=O)c3ccc(Cl)cc3)ccc2O[C@H]1CN(C)S(=O)(=O)c1cccs1", "activation": -2.73}, {"smiles": "O=C(c1ccc(Cl)cc1)n1c(=O)oc2cc(Cl)ccc21", "activation": -0.599}, {"smiles": "Cc1ccccc1NC(=O)CSc1nnc(-c2ccc([N+](=O)[O-])cc2)n1C", "activation": 0.454}, {"smiles": "C[C@H]1CN([C@@H](C)CO)C(=O)c2cc(NS(=O)(=O)c3ccc(Cl)cc3)ccc2O[C@H]1CN(C)Cc1ccc(Oc2ccccc2)cc1", "activation": 0.482}, {"smiles": "O=C1Cc2ccc(F)cc2CC1C1=Cc2ccc(F)cc2CC1", "note": "(centres undefined)", "activation": -8.11}, {"smiles": "Cc1ccc([N+](=O)[O-])cc1N(CC(=O)Nc1ccc(Cl)c(C(F)(F)F)c1)S(C)(=O)=O", "activation": 3.56}, {"smiles": "N/C(CSc1nc2ccccc2s1)=N\\O", "activation": -0.165}, {"smiles": "C[C@@H]1CN([C@H](C)CO)C(=O)Cc2cc(NC(=O)NC3CCCCC3)ccc2O[C@H]1CN(C)S(C)(=O)=O", "activation": 2.26}, {"smiles": "CC(C)(C)c1cn2c3ccccc3nc2n1CCN1CCOCC1", "activation": -2.35}, {"smiles": "O=C(c1ccco1)N1CCN(CCOc2ccccc2)CC1", "activation": 4.48}, {"smiles": "COc1ccc(S(=O)(=O)Nc2ccc3c(c2)CC(=O)N([C@H](C)CO)C[C@@H](C)[C@@H](CN(C)C(=O)Nc2cccc4ccccc24)O3)cc1", "activation": 0.476}, {"smiles": "C[C@@H]1CCCCO[C@@H](CN(C)S(=O)(=O)c2cn(C)cn2)[C@@H](C)CN([C@H](C)CO)C(=O)c2cc(NC(=O)c3ccncc3)ccc2O1", "activation": 3.7}]}]}
